The sequences below were run against TRIM23 (assay: pooled miR-30 sensor sort-seq; sequence = guide strand). Details: shRNA.
Also: reference of the scale not given here.

Sequence	sensor-assay potency score (higher = more potent)
TTCTTCTGCAGCTCCATACTGA	-0.628
AACTCTACAATCATCCTGCTGC	0.546
TAAAATTGATGCTCGGATCTGA	0.781
TAAGCTCGAATACATGACCGGG	-0.886
TTTGTTAGCAAAAATCAGGAGC	-0.0645
TCAGCTAGAGGAACTCGCCTGT	0.453
TTTAACTTAAACAAGATAGTAG	0.417
TATGCACACAAACTACACCTGT	-0.275
TAGTTTGACAACCTTCTTCCAA	-0.272
TTGTAGAATGAGTAACTTGAGA	-0.898
TACTGAATGCTTGTGACCCTGG	0.0097
TAGAGGAACTCGCCTGTGCTTT	-1.17
TTTTCCGTTAACAACTTTGCAA	-0.567
ATCAACAACACTTAGAGCCATT	-1.25
TAGTAGTTTTTCCAGCACCATC	-1.64
TGCAACTTCTGTAAACTGCTGC	0.44
TATCTAAAATTGATGCTCGGAT	-0.778
TTTTGGTCCAATGTGAACTCGA	0.0711
